From PubChem BioAssay (Tox21)
Results filed as inconclusive are left out. Calls of active or inactive are those of the source. Unless noted, the call rests on the fitted dose curve; in most records, active means well fitted curve in the direction sought with a large enough effect in the repeat runs; inconclusive means weak or mixed curves; inactive means no such curve, though single readings can be large; an effect the other way counts as inactive or inconclusive.

Columns and labels:
[1] = qHTS assay to identify small molecule agonists of H2AX (AID 1224845; active means well fitted activation curve with a large enough effect in the signal ratio in the repeat runs, not every such curve was filed as active; the % refers to the signal ratio)
How it was run: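 Phospho-H2AX Ser139 measured by HTRF (ex 320 nm; em 665 and 620 nm) after 24 hr antibody incubation. Compounds, 15 concentrations, 0.76% DMSO, were applied to CHO-K1 cells for 3hr at 37C before lysis.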

[2] = qHTS assay to identify small molecule agonists of the hypoxia (HIF-1) signaling pathway (AID 1224846; active means well fitted activation curve with a large enough effect in the signal ratio in the repeat runs, not every such curve was filed as active; the % refers to the signal ratio)
How it was run: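 A low-serum medium (0.5% dialyzed FBS) holding 2,000 HRE-bla ME-180 cells per well is preincubated for 5 hrs, dosed with compounds by pintool, and kept a further 17 hrs at 37C, 5% CO2 before CCF4-AM FRET detection of beta-lactamase.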

[3] = qHTS assay to identify small molecule agonists of H2AX - cell viability counter screen (AID 1224847; calls by dose curve; further: nearly all actives have a fitted effect of over 30% in size; further: potency means the concentration at half of the fitted maximal effect)
How it was run: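 Compounds tested at 15 concentrations were incubated 3 hr at 37C with wild-type CHO-K1 cells; cellular ATP-based luminescence (CellTiter-Glo) indicated viability.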

[4] = qHTS assay to identify small molecule antagonists of the estrogen related receptor (ERR) signaling pathway from Tox21 library (AID 1224848); further: nearly all actives have a fitted effect of over 50% in size; further: potency means the concentration at half of the fitted maximal effect
How it was run: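 Reading was by luminescence 30 min after ONE-Glo addition. Before that, ERR cells at 2,000 per well had rested 6 h at 37 C/5% CO2 and then received pin-tooled compounds in DMSO for 18 h at 37 C.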

[5] = qHTS assay to identify small molecule agonists of the estrogen related receptor (ERR) signaling pathway from Tox21 library (AID 1224849; calls by dose curve; further: nearly all actives have a fitted effect of over 15% in size); conditions: ERR reporter cell line, ONE-Glo luciferase, 18 h; at 92.4 µM (top of the series) unless noted
How it was run: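 Screening used an NTP-provided ERR luciferase cell line. Compounds in DMSO were added 6 h after seeding and left 18 h at 37 C before a 30 min ONE-Glo step and luminescence reading.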

[6] = qHTS RealTime-Glo MT Cell Viability Assay in HepG2 cells - 24 hour (AID 1224867); further: nearly all actives have a fitted effect of over 50% in size
How it was run: (§1)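 Compound treatment began 5 h after plating HepG2 cells (600/well) with NanoLuc luciferase and prosubstrate. Plates stayed at 37 C for 40 h; luminescence was captured at six time points, 0 h through 40 h.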

[7] = qHTS RealTime-Glo MT Cell Viability Assay in HEK293 cells - 32 hour (AID 1224868); further: nearly all actives have a fitted effect of over 50% in size; further: potency means the concentration at half of the fitted maximal effect
How it was run: (§2)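 Quantitative high-throughput screen of the Tox21 10K library in HEK293: cells and RealTime-Glo reagents plated together, compound added at 5 h, luminescence monitored through 40 h at 37 C.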

[8] = A CellTox Green Cytotoxicity Assay to monitor cytotoxicity in HEK293 cells - 0 hour (AID 1224869); further: nearly all actives have a fitted effect of over 50% in size
How it was run: (§3)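 Fluorescence intensity, read at 0, 8, 16, 24, 32 and 40 h of compound treatment, reflected dye binding to DNA of dead HEK293 cells; compounds (23 nL, DMSO) were added 5 h after plating cells with reagent.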

[9] = qHTS RealTime-Glo MT Cell Viability Assay in HepG2 cells - 40 hour (AID 1224870); further: nearly all actives have a fitted effect of over 50% in size
How it was run: (§4)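 Real-time viability: cells seeded at 600 per well together with NanoLuc and cell-permeant prosubstrate, compounds added after 5 h incubation. Luminescence tracked at 0, 8, 16, 24, 32 and 40 h of exposure.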

[10] = A CellTox Green Cytotoxicity Assay to monitor cytotoxicity in HEK293 cells - 40 hour (AID 1224871); further: nearly all actives have a fitted effect of over 45% in size
How it was run: as §3

[11] = qHTS RealTime-Glo MT Cell Viability Assay in HEK293 cells - 16 hour (AID 1224872); further: nearly all actives have a fitted effect of over 50% in size; further: potency means the concentration at half of the fitted maximal effect
How it was run: as §2

[12] = qHTS RealTime-Glo MT Cell Viability Assay in HepG2 cells - 8 hour (AID 1224873); further: nearly all actives have a fitted effect of over 55% in size
How it was run: as §4

[13] = qHTS RealTime-Glo MT Cell Viability Assay in HEK293 cells - 40 hour (AID 1224874); conditions: RealTime-Glo luminescence; max response: active compounds read low; further: nearly all actives have a fitted effect of over 50% in size; further: potency means the concentration at half of the fitted maximal effect
How it was run: (§5)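 Viable HEK293 cells reduce a cell-permeant prosubstrate; the product diffuses out and is consumed by NanoLuc in the medium to give light. Compounds went in after a 5 h incubation and plates were read over the treatment course.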

[14] = A CellTox Green Cytotoxicity Assay to monitor cytotoxicity in HEK293 cells - 24 hour (AID 1224875); further: nearly all actives have a fitted effect of over 45% in size
How it was run: as §3

[15] = A CellTox Green Cytotoxicity Assay to monitor cytotoxicity in HepG2 cells - 16 hour (AID 1224876); further: nearly all actives have a fitted effect of over 45% in size
How it was run: (§6)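 Using 1536-well format, dye-containing HepG2 suspension was seeded, allowed 5 h at 37 C/5% CO2, dosed by pintool with compounds, positive and negative controls, and imaged for fluorescence across 40 h.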

[16] = qHTS RealTime-Glo MT Cell Viability Assay in HepG2 cells - 32 hour (AID 1224877); further: nearly all actives have a fitted effect of over 55% in size
How it was run: as §1

[17] = A CellTox Green Cytotoxicity Assay to monitor cytotoxicity in HepG2 cells - 24 hour (AID 1224878); further: nearly all actives have a fitted effect of over 45% in size
How it was run: as §6

[18] = A CellTox Green Cytotoxicity Assay to monitor cytotoxicity in HepG2 cells - 40 hour (AID 1224879); further: nearly all actives have a fitted effect of over 40% in size; further: potency means the concentration at half of the fitted maximal effect
How it was run: as §6

[19] = qHTS RealTime-Glo MT Cell Viability Assay in HEK293 cells - 0 hour (AID 1224880)
How it was run: as §5

[20] = A CellTox Green Cytotoxicity Assay to monitor cytotoxicity in HEK293 cells - 32 hour (AID 1224881); further: nearly all actives have a fitted effect of over 40% in size
How it was run: as §3
On the % scale 0 is the no-effect control and ±100 the full control effect.

CCC(Cl)CCC(Cl)C(Cl)CC(Cl)C(Cl)C(Cl)CCl (stereo unspecified)
inactive: Potency [1] | Potency [2] | Potency [3] | Potency [4] | activity change, positive = activation [5] 0.0481% | Potency [6] | Potency [7] | Potency [8] | Potency [9] | Potency [10] | Potency [11] | Potency [12] | max response [13] 0.988% | Potency [14] | Potency [15] | Potency [16] | Potency [17] | Potency [18] | Potency [19] | Potency [20]

C[C@@H]1C[C@H]2O[C@@]3(O[C@@H]2C(C)(C)O)[C@H](O)[C@@]2(C)[C@@H]4CC[C@H]5C(C)(C)[C@@H](O[C@@H]6OC[C@@H](O)[C@H](O)[C@H]6O)CC[C@@]56C[C@@]46CC[C@]2(C)[C@@H]13
inactive: Potency [1] | Potency [2] | Potency [3] | Potency [4] | activity change, positive = activation [5] -12.2% [at 42.5 µM] | Potency [6] | Potency [7] | Potency [8] | Potency [9] | Potency [10] | Potency [11] | Potency [12] | max response [13] -15.4% | Potency [16] | Potency [17] | Potency [18] | Potency [20]

CC(=O)[O][Al][O]C(C)=O
inactive: Potency [1] | Potency [2] | Potency [3] | Potency [4] | activity change, positive = activation [5] 1.12% | Potency [6] | Potency [7] | Potency [8] | Potency [9] | Potency [10] | Potency [11] | Potency [12] | max response [13] 6.93% | Potency [15] | Potency [16] | Potency [17] | Potency [19] | Potency [20]

CC[N+](C)(CC)CCOC(=O)C(O)(c1ccccc1)C1CCCCC1 (stereo unspecified)
inactive: Potency [1] | Potency [2] | Potency [3] | Potency [4] | activity change, positive = activation [5] -2.02% [at 42.5 µM] | Potency [6] | Potency [7] | Potency [8] | Potency [9] | Potency [10] | Potency [11] | Potency [12] | max response [13] 6.78% | Potency [14] | Potency [15] | Potency [16] | Potency [17] | Potency [18] | Potency [19] | Potency [20]

COc1cc(C(=O)OCCCN2CCCN(CCCOC(=O)c3cc(OC)c(OC)c(OC)c3)CC2)cc(OC)c1OC
active: Potency [7] 9.52 µM | Potency [11] 5.35 µM | Potency [13] 9.52 µM | Potency [18] 23.9 µM
inactive: Potency [1] | Potency [2] | Potency [3] | Potency [4] | activity change, positive = activation [5] -15% [at 42.5 µM] | Potency [6] | Potency [8] | Potency [9] | Potency [12] | Potency [15] | Potency [16] | Potency [19]

NS(=O)(=O)c1ccc(N2CCCCS2(=O)=O)cc1
inactive: Potency [1] | Potency [2] | Potency [3] | Potency [4] | activity change, positive = activation [5] 5.22% [at 42.5 µM] | Potency [6] | Potency [7] | Potency [8] | Potency [9] | Potency [10] | Potency [11] | Potency [12] | max response [13] -0.0797% | Potency [14] | Potency [15] | Potency [16] | Potency [17] | Potency [18] | Potency [19] | Potency [20]

NCCCN1CCOCC1
inactive: Potency [1] | Potency [2] | Potency [3] | Potency [4] | activity change, positive = activation [5] 6.49% | Potency [6] | Potency [7] | Potency [8] | Potency [9] | Potency [10] | Potency [11] | Potency [12] | max response [13] -9.34% | Potency [14] | Potency [16] | Potency [17] | Potency [18] | Potency [19] | Potency [20]

OC(C#CCN1CCCC1)(c1ccccc1)c1ccccc1
inactive: Potency [1] | Potency [2] | Potency [3] | Potency [4] | activity change, positive = activation [5] -10.1% [at 42.5 µM] | Potency [6] | Potency [7] | Potency [8] | Potency [9] | Potency [10] | Potency [11] | Potency [12] | max response [13] -8.96% | Potency [14] | Potency [15] | Potency [16] | Potency [17] | Potency [18] | Potency [19] | Potency [20]

OC[C@H]1O[C@@H](OCCc2ccc(O)cc2)[C@H](O)[C@@H](O)[C@@H]1O
inactive: Potency [1] | Potency [2] | Potency [3] | Potency [4] | activity change, positive = activation [5] 4.76% [at 42.5 µM] | Potency [6] | Potency [7] | Potency [8] | Potency [9] | Potency [10] | Potency [11] | Potency [12] | max response [13] 7.46% | Potency [14] | Potency [15] | Potency [16] | Potency [17] | Potency [19] | Potency [20]

CCCCC/C=C\C/C=C\CCCCCCCC(=O)NC(C)c1ccccc1 (stereo unspecified)
inactive: Potency [1] | Potency [2] | Potency [3] | activity change, positive = activation [5] -35.5% [at 42.5 µM] | Potency [6] | Potency [7] | Potency [8] | Potency [9] | Potency [10] | Potency [11] | Potency [12] | max response [13] -16.2% | Potency [14] | Potency [16] | Potency [17] | Potency [18] | Potency [19] | Potency [20]
active: Potency [4] 18.8 µM

CCCCCCCC/C=C\CCCCCCCC(=O)OCC
inactive: Potency [1] | Potency [2] | Potency [3] | Potency [4] | activity change, positive = activation [5] -11.5% | Potency [6] | Potency [7] | Potency [8] | Potency [9] | Potency [10] | Potency [11] | Potency [12] | max response [13] 4.58% | Potency [14] | Potency [15] | Potency [16] | Potency [17] | Potency [19] | Potency [20]

CC(C)OC(=O)C(C)N(C(=O)c1ccccc1)c1ccc(F)c(Cl)c1 (stereo unspecified)
active: Potency [3] 56.6 µM | Potency [4] 17.2 µM
inactive: Potency [1] | Potency [2] | activity change, positive = activation [5] -51.7% | Potency [6] | Potency [7] | Potency [8] | Potency [9] | Potency [10] | Potency [11] | Potency [12] | max response [13] -29.8% | Potency [14] | Potency [16] | Potency [17] | Potency [18] | Potency [19] | Potency [20]
